# Target: RAB28
# Experiment: pooled miR-30 sensor sort-seq; sequence = guide strand
# Settings: shRNA
# Also: reference of the scale not given here.
row,Sequence,sensor-assay potency score (higher = more potent)
1,TTAACAGTCCTTGACATAGGTT,-0.695
2,TTATCCAACATTTTGCCTCCTA,0.54
3,TATTTATCCAACATTTTGCCTC,-0.421
4,TTTGTTTGTACTGTTTCCCAAA,-0.914
5,TTATTGTTCGCATATGCTCCAA,-0.667
6,TAGTTAAGGAGGTCTTCCCGGA,-0.69
7,TAACAGTCCTTGACATAGGTTC,-0.143
8,TTTGATAATTTGTAATATCATA,-1.64
9,ATTTGTAATATCATATACCAAG,-1.51
10,TTGAAGGGTAACATTCAAGTTT,-0.65
11,TATTGTTCGCATATGCTCCAAA,-0.803

# Target: RAB3D
# Experiment: as above
# Settings: shRNA
row,Sequence,sensor-assay potency score (higher = more potent)
1,TTCACATTGATGTTCTCCTTGG,-0.53
2,TTGAACATATAGTCGAAGTTCT,0.33
3,TATAGTCGAAGTTCTGATCTGC,0.851
4,TTGACCTTGAAATCGATGCCCA,-0.115
5,TTGATGTTCTCCTTGGCACTGG,-0.145
6,TTGGAATCCAGAAAGTTCGTGG,0.567
7,TGAACCATCTTCCACCAGCTTG,-1.09
8,TTCTGATCTGCTGCATCCCGTG,-1.02
9,TATCAGTAGCAGTTTGAACATA,-1.09
10,TTGCTGCCTGAGCTGGAGCTGG,-1.52
11,TAAGCTAGAAGGCACCACGGAT,-0.984
12,TAGCAGTTTGAACATATAGTCG,-0.969

# Target: RAB3GAP2
# Experiment: as above
# Settings: shRNA
row,Sequence,sensor-assay potency score (higher = more potent)
1,TTTATTCCACTGAACAACGTAC,-0.27
2,TAAAACACAATCTTGGAGCCAG,0.291
3,TTCAAGTGTTCTATTGACCTAA,0.6
4,TATGAGACAATCCTCCAGCTGT,-0.612
5,TTCAGTGTTTTGAAGGTCCTGG,-0.334
6,TTATTTACTAGTTTAGCTGTTG,0.0265
7,TTAATTGACTGACAGACTCATA,-0.923
8,TTACAGGCAACACACCATCTTT,-1.36
9,TTCTGTGGGATCTTTGACCTTT,0.671
10,TTTGCTGTGAAGCAGAGTCTGA,-0.886
11,TTGACTGACAGACTCATAGAGT,-0.525

# Target: RABGEF1
# Experiment: as above
# Settings: shRNA
row,Sequence,sensor-assay potency score (higher = more potent)
1,TTTCTTTTCTTCAAACTTGGAG,-0.131
2,TTTCAGAGTCAATAGCTGCTAA,-0.257
3,TTAGTTACATTCTAGATCCCAA,0.187
4,TTTCTTGCACAGGAGATCCGAT,-0.404
5,TTCATTAACAGGGACACACAGC,-0.293

# From the OligoGym collection
